Values joined by “and” are separate entries in the source; they are usually repeats but may differ in a detail not shown here. Equal values may be shown once. Hit rate of the full screen: of about 5,500 compounds, about 2,000 (36%) were called active. About 18% were inconclusive and are not listed. Rule as the data show it: active = normalized growth mostly below about 0.91 (no sharp cut-off); inconclusive = no clear call, values can overlap the other calls; inactive = mostly above about 0.92. This is one part of the list.
Assay: chemical genetic growth profiling, strain panel (AID 1159580);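 also: tested at 20 µM; growth read once vehicle control cultures reached saturation at 30 °C; 1 = growth at the plate median or of vehicle wells; lower values mean less growth of the strain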
Conditions: S. cerevisiae deletion strains, growth OD

Measured: normalized growth

CCOC(=O)[C@H](CCc1ccccc1)N[C@@H](C)C(=O)N1CCC[C@H]1C(=O)O
inactive: locus YAL021C, strain ccr4, stronger effect = lower value 0.98 | locus YAL026C, strain drs2, stronger effect = lower value 1 | locus YAL030W, strain snc1, stronger effect = lower value 0.992 | locus YBL061C, strain skt5, stronger effect = lower value 0.987 | locus YBR009C, strain hhf1, stronger effect = lower value 1.01 | locus YBR021W, strain FUR4, stronger effect = lower value 1.01 | locus YBR023C, strain chs3, stronger effect = lower value 0.988 | locus YBR171W, strain sec66, stronger effect = lower value 0.979 | locus YBR229C, strain ROT2, stronger effect = lower value 1 | locus YBR231C, strain swc5, stronger effect = lower value 1 | locus YBR279W, strain paf1, stronger effect = lower value 0.973 | locus YCL011C, strain gbp2, stronger effect = lower value 0.976 | locus YCL016C, strain dcc1, stronger effect = lower value 0.969 | locus YCL029C, strain bik1, stronger effect = lower value 1.02 | locus YCL061C, strain MRC1, stronger effect = lower value 1.01 | locus YCL069W, strain vba3, stronger effect = lower value 0.988 | locus YCR088W, strain abp1, stronger effect = lower value 0.995 | locus YDL005C, strain med2, stronger effect = lower value 0.995 | locus YDL035C, strain GPR1, stronger effect = lower value 1.03 | locus YDL040C, strain nat1, stronger effect = lower value 0.992 | locus YDL074C, strain BRE1, stronger effect = lower value 1.02 | locus YDL101C, strain DUN1, stronger effect = lower value 1.01 | locus YDL134C, strain PPH21, stronger effect = lower value 1.01 | locus YDL185W, strain tfp1, stronger effect = lower value 1.01 | locus YDL192W, strain arf1, stronger effect = lower value 1.01 | locus YDR001C, strain nth1, stronger effect = lower value 0.996 | locus YDR069C, strain doa4, stronger effect = lower value 0.984 | locus YDR101C, strain arx1, stronger effect = lower value 0.994 | locus YDR137W, strain rgp1, stronger effect = lower value 0.988 | locus YDR159W, strain sac3, stronger effect = lower value 0.937 | locus YDR162C, strain NBP2, stronger effect = lower value 1.01 | locus YDR195W, strain ref2 0.981 | locus YDR297W, strain sur2, stronger effect = lower value 1 | locus YDR318W, strain mcm21, stronger effect = lower value 1.02 | locus YDR334W, strain swr1, stronger effect = lower value 0.998 | locus YDR335W, strain msn5, stronger effect = lower value 0.991 | locus YDR388W, stronger effect = lower value 1.02 | locus YDR392W, strain spt3, stronger effect = lower value 0.923 | locus YDR502C, strain sam2, stronger effect = lower value 1.01 | locus YEL003W, strain gim4, stronger effect = lower value 1 | locus YEL037C, strain rad23, stronger effect = lower value 0.988 | locus YEL061C, strain CIN8 (second series), stronger effect = lower value 0.999 | locus YEL061C, strain CIN8, stronger effect = lower value 0.999 | locus YER015W, strain faa2, stronger effect = lower value 1 | locus YER016W, strain bim1, stronger effect = lower value 0.98 | locus YER110C, stronger effect = lower value 1.02 | locus YER111C, strain swi4, stronger effect = lower value 0.985 | locus YER155C, strain BEM2 (second series), stronger effect = lower value 1.02 | locus YER155C, strain BEM2, stronger effect = lower value 0.996 | locus YER167W, strain BCK2, stronger effect = lower value 0.997 | locus YFR010W, strain ubp6, stronger effect = lower value 1.01 | locus YGL078C, strain dbp3, stronger effect = lower value 1.01 | locus YGL086W, strain mad1, stronger effect = lower value 0.998 | locus YGL167C, strain pmr1, stronger effect = lower value 0.99 | locus YGL173C, strain kem1, stronger effect = lower value 0.995 | locus YGL227W, strain vid30, stronger effect = lower value 0.996 | locus YGL240W, strain doc1, stronger effect = lower value 0.985 | locus YGL248W, strain PDE1, stronger effect = lower value 1 | locus YGL253W, strain hxk2, stronger effect = lower value 0.987 | locus YGR078C, strain PAC10, stronger effect = lower value 1.02 | locus YGR135W, strain pre9, stronger effect = lower value 1.02 | locus YGR252W, strain gcn5, stronger effect = lower value 1.05 | locus YHR013C, strain ard1, stronger effect = lower value 0.967 | locus YHR027C, strain rpn1, stronger effect = lower value 1.01 | locus YHR030C, strain SLT2, stronger effect = lower value 0.998 and 1.03 | locus YHR079C, strain IRE1 (second series), stronger effect = lower value 1.01 | locus YHR079C, strain IRE1, stronger effect = lower value 1.05 | locus YHR094C, strain hxt1, stronger effect = lower value 1.01 | locus YHR129C, strain ARP1, stronger effect = lower value 0.998 | locus YHR142W, strain chs7, stronger effect = lower value 0.98 | locus YHR200W, strain rpn10, stronger effect = lower value 1.01 | locus YIL066C, strain RNR3, stronger effect = lower value 1.01 | locus YIL073C, strain SPO22, stronger effect = lower value 1.07 | locus YIL125W, strain kgd1, stronger effect = lower value 1.01 | locus YIR030C, strain dcg1, stronger effect = lower value 1.01 | locus YJL092W, strain hpr5, stronger effect = lower value 1 | locus YJL095W, strain BCK1 (second series), stronger effect = lower value 1 | locus YJL095W, strain BCK1, stronger effect = lower value 1.02 and 1.03 | locus YJL115W, strain asf1, stronger effect = lower value 0.989 | locus YJL129C, strain trk1, stronger effect = lower value 0.954 | locus YJL134W, strain LCB3, stronger effect = lower value 1 | locus YJL154C, strain vps35, stronger effect = lower value 0.99 | locus YJL164C, strain tpk1, stronger effect = lower value 0.98 | locus YJL166W, strain qcr8, stronger effect = lower value 1 | locus YJL168C, strain set2, stronger effect = lower value 1.01 | locus YJL187C, strain SWE1 (second series), stronger effect = lower value 1.01 | locus YJR043C, strain POL32, stronger effect = lower value 1.03 | locus YJR066W, strain TOR1, stronger effect = lower value 0.985
